Measured values reported in PubChem BioAssay (NCATS).
Records with an inconclusive call do not appear. A call without a number means that no potency is given here. Active and inactive are the calls of the source. Calls come from the whole dose curve; as a rule, active = well fitted inhibition curve with a large enough effect; inconclusive = small, poorly fitted or top-dose-only effect; inactive = flat fitted curve, though single readings scatter.

The molecules below were run against Dual specificity protein kinase CLK4 (Homo sapiens) (UniProt Q9HAZ1) (assay: qHTS Assay for Inhibitors of CDC-like Kinase 4 (ADP-FP Assay) (AID 1795; note: nearly all actives have a fitted effect of over 60% in size)). Conditions: Transcreener ADP fluorescence polarization; series mostly up to 50 µM.
Sequence of Dual specificity protein kinase CLK4 (Homo sapiens) (Q9HAZ1 whole entry, looked up): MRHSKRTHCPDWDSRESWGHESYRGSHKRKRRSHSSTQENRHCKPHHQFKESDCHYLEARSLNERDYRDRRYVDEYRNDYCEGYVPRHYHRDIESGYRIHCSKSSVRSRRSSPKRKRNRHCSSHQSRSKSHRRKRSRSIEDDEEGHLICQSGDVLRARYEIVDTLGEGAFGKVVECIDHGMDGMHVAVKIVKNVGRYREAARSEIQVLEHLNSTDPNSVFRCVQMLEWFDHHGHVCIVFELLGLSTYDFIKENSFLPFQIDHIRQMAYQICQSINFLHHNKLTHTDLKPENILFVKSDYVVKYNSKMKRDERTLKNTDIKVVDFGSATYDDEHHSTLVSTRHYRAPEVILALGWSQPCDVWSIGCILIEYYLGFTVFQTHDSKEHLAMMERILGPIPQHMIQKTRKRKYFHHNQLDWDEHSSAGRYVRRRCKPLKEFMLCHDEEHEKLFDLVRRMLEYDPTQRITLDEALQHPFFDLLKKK
Procedure: NIH Molecular Libraries Probe Production Centers Network [MLPCN] NIH Chemical Genomics Center [NCGC] MLPCN Grant: 1R03MH084827-01 Assay Submitter (PI): Tom Misteli NCGC Assay Overview: Clk4 (Invitrogen cat # PV3839) was assayed using ATP and the RS repeat peptide (AnaSpec cat # 61722) as substrates using Transcreener (trade mark), a competitive fluorescence polarization (FP) assay. For the present assay, we used the Orange TranscreenerTM ADP2 (BellBrooks Labs, Madison, Wis) detection system to monitor ADP production in the kinase reaction. […] This allows the ADP tracer to freely rotate leading to a decrease in the observed FP value. The amount of ADP produced can then be calculated using a calibration curve. The positive control for the assay was TG003 (Sigma-Aldrich, cat # 300801-52-9) which is a Clk4 inhibitor [2].
NCGC Assay Protocol Summary: Two uL/well of substrate-buffer solution (100 uM RS peptide, 1 uM ATP, 25 mM Tris pH7.5, 10 mM MgCl2, 0.5 mM EGTA, 2.5 mM DTT, 0.01% Triton X-100 final concentration) was dispensed into 1,536-well assay plates (Greiner, solid black medium-binding plates) with Aurora Discovery BioRAPTR Flying Reagent Dispenser (FRD; Beckton-Dickenson). Using a Kalypsys pin tool equipped with a 1,536-pin tool, 23 nL of compound solution was transferred to the assay plate. Two uL/well Clk4-buffer solution (6.25 nM Clk4, 25 mM Tris pH 7.5, 10 mM MgCl2, 0.5 mM EGTA, 2.5 mM DTT, 0.01% Triton X-100, final concentration) was then added using the FRD yielding a total kinase reaction volume of 4 uL/ well. Then 4 uL/well of detection mixture (4 nM orange fluorescent tracer, 1 ug/mL ADP antibody, final concentration) was then added after an hour and the polarization signal was measured using the EnVision plate reader (PerkinElmer, Waltham, MA) after 30 min of room temperature incubation using the following filters and program settings: BODIPY TMR FP dual Enh mirror (barcode 682); BODIPY-TMR 531 (barcode 105) excitation; BODIPY-TMR FP P/S polarized 595 nm filters (barcodes 210 and 211, respectively); 100% light; 150 flashes; 1.35 G-factor; Detector gains were 685 for the 1st detector; 630 for the 2nd detector.
Potency is the fitted concentration of half-maximal effect.

SMILES	Potency
COCCn1c(=O)c(-c2cccc(C#N)c2)nc2cnc(N(C)C)nc21	inactive
COc1ncc2nc(-c3ccccc3)c(=O)n(-c3ccccc3)c2n1	inactive
COc1ccc(-n2c(=O)c(-c3cccc(C#N)c3)nc3cnc(N4CCNCC4)nc32)cc1	inactive
Cc1cnc(CNc2ccnc(-c3ccccc3CN(C)C)n2)cn1	inactive
O=c1cnc2cncnc2n1Cc1ccccc1	inactive
CN(C)Cc1ccccc1-c1cc(N(C)Cc2ccco2)ncn1	inactive
COc1ccc(-n2c(=O)c(-c3cccs3)nc3cnc(N(C)C)nc32)cc1	inactive
COc1ccc(-n2c(=O)cnc3cnc(N(C)C)nc32)cc1	11.2 µM (active)
COc1cccc(-c2nc(N3CCN(C)CC3)c3ccccc3n2)c1	inactive
FC(F)(F)c1ccccc1-c1nccc(NCc2cccs2)n1	inactive
COc1ccc(-n2c(=O)c(-c3cccs3)nc3cncnc32)cc1	inactive
COCCNc1ncnc2ccc(-c3cccnc3)cc12	10 µM (active)
COc1ncc2nc(C)c(=O)n(C3CC3)c2n1	inactive
Cc1nc2cnc(Nc3ccccc3)nc2n(Cc2ccc(F)cc2)c1=O	inactive
Cc1noc(C)c1-c1cc(NC2CCNCC2)ncn1	inactive
COc1cccc(Cn2c(=O)c(-c3cccc(C#N)c3)nc3cnc(N4CCN(C)CC4)nc32)c1	inactive
COc1cccc(Nc2ncc3nc(-c4ccc(Cl)cc4)c(=O)n(C4CC4)c3n2)c1	inactive
FC(F)(F)c1ccccc1-c1nccc(N2CCNCC2)n1	inactive
CN(C)c1ncc2nc(-c3ccc(F)cc3)c(=O)n(Cc3cccs3)c2n1	inactive
COc1cccc(-c2cncnc2N(C)Cc2ccco2)c1	inactive

SMILES	Potency
CS(=O)(=O)Nc1cccc(-c2ccc3ncnc(NC4CCNCC4)c3c2)c1	11.2 µM (active)
c1ccc(CNc2ncnc3ccc(-c4cccnc4)cc23)cc1	2.24 µM (active)
COc1ccc(Oc2ncc3nc(CCc4ccccc4)c(=O)n(C[C@H]4CCCO4)c3n2)cc1	inactive
Cc1nc2cncnc2n(Cc2ccccc2)c1=O	inactive
COc1cccc(-c2ccc3ncnc(N(C)Cc4ccco4)c3c2)c1	0.562 µM (active)
Cc1noc(C)c1-c1cc(N2CCN(C)CC2)ncn1	inactive
COc1ncc2nc(-c3ccc(F)cc3)c(=O)n(C)c2n1	inactive
CS(=O)(=O)Nc1cccc(-c2ccc3ncnc(NC4CC4)c3c2)c1	4.47 µM (active)
CCNc1ncc2nc(-c3ccc(OC)cc3)c(=O)n(C[C@H]3CCCO3)c2n1	inactive
COCCNc1cc(-c2c(C)noc2C)ncn1	inactive
Fc1ccc(Nc2ncncc2-c2ccoc2)cc1	5.01 µM (active)
Cn1cc(-c2nc3cncnc3n(Cc3ccc(F)cc3)c2=O)c2ccccc21	inactive
CN(Cc1ccco1)c1ncnc2ccc(-c3ccccc3C(F)(F)F)cc12	inactive
CN(C)c1ncc2nc(-c3cccc(C#N)c3)c(=O)n(CCC#N)c2n1	inactive
CN1CCN(c2ncnc3ccc(-c4ccc(C(=O)N(C)C)cc4)cc23)CC1	inactive
CN(C)c1ncc2nc(-c3cccs3)c(=O)n(CCC#N)c2n1	inactive
Cn1cc(-c2nc3cnc(Oc4ccccc4)nc3n(C)c2=O)c2ccccc21	inactive
Cn1cc(-c2nc3cnc(N4CCNCC4)nc3n(CCC#N)c2=O)c2ccccc21	inactive
COc1cccc(Nc2ncc3nc(-c4cn(C)c5ccccc45)c(=O)n(CCC#N)c3n2)c1	inactive
NCCn1c(=O)c(CCc2ccccc2)nc2cncnc21	inactive
